# Source: PubChem BioAssay
# Shiga inhibitor: A qHTS for Small Molecule Inhibitors of Shiga Toxin; actives 9.2% (n = 290,000); Vero cells, Shiga toxin protein synthesis inhibition reporter; inhibition, % at 38.7 µM; in the data active = inhibition mostly above about 28%, no sharp cut-off; inactive = mostly below about 43%
# LmPK inh: qHTS Assay for Inhibitors of Leishmania Mexicana Pyruvate Kinase (LmPK); Potency, µM (titrated, usually from 57.5 µM), actives largely listed as inhibitors; actives 0.37% (n = 290,000); purified LmPK, Kinase-Glo ATP luminescence, 1 h
#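 qHTS format; LmPK 0.1 nM; substrates PEP 0.5 mM and ADP 0.1 mM. One-hour room-temperature incubation, then coupled luciferase luminescence; 0.5 nM enzyme wells mark activation.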
# RE007 growth inh: qHTS Assay for Inhibitors of the HIV-1 protein Vpr. AID 651644, 2012. actives 0.21% (n = 360,000). Potency, µM (titrated, usually from 92.2 µM), most hits filed as inhibitors. S. pombe RE007 Vpr strain, BacTiter-Glo ATP luminescence, 24 h; active = well fitted falling curve with a large enough effect; inconclusive = small, poorly fitted or top-dose-only effect; inactive = no such curve, though single readings can be large or run the other way; note: nearly all actives have a fitted effect of over 50% in size
#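 Fission yeast strain RE007, carrying one chromosomally integrated HIV-1 vpr copy, was seeded at OD 0.01 in PMG+AL medium with 23 nL pinned compound. After 24 h at 30 °C and 99% humidity, viability was read by BacTiter-Glo luminescence.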
# Giardia FBPA inh: qHTS Assay for Inhibitors of Fructose-1,6-bisphosphate Aldolase from Giardia Lamblia; A8B2U2; purified Giardia FBPA; Potency, µM (series often up to 59.6 µM), hits mostly inhibitors; actives 0.71% (n = 290,000); AID 2451, 2010; note: nearly all actives have a fitted effect of over 55% in size
# Target sequence (A8B2U2 whole entry, looked up): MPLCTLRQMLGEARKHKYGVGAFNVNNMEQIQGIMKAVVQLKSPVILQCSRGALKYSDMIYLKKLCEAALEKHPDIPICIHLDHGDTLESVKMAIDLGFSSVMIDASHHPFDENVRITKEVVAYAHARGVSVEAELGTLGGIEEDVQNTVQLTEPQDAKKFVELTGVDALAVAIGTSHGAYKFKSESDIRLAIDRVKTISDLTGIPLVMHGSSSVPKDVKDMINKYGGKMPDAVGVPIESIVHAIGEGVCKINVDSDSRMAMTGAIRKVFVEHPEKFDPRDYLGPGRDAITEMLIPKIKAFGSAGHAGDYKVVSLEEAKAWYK
#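 40 nM FBPA preincubated 10 min at RT with compound (up to 57.5 uM final), then substrate plus GAPDH/TPI/NAD/arsenate coupling and diaphorase/resazurin added. Fluorescence read after 20 min at RT, 525/598 nm.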
# CHX counter: Cycloheximide Counterscreen for Small Molecule Inhibitors of Shiga Toxin | actives 12% (n = 300,000) | cell reporter, cycloheximide protein synthesis inhibition counterscreen | max response, % | AID 2314, 2010; in the data active = max response mostly above about 13%, no sharp cut-off; inactive = mostly below about 14%; note: read at 38.3 µM for the half of the compounds with a filed dose
# Tb PYK inh: qHTS of Trypanosoma Brucei Inhibitors; TbPYK enzyme, Kinase-Glo Plus ATP luminescence, 45 min; AID 624173, 2012; actives 0.12% (n = 410,000); pyruvate kinase (Trypanosoma brucei), Q57TT1; Potency, µM (doses to about 76.8 µM), most hits filed as inhibitors; note: nearly all actives have a fitted effect of over 50% in size
#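 Enzyme and substrate buffer are dispensed first and compound is pin-transferred. ADP at 130 uM final then starts the reaction, which runs 45 min at room temperature. Detection reagent is added for 10 min before luminescence is imaged.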
# Hits are given with their value; n = inactive; u = inconclusive; x = not tested or not shown; + = active, no number; ! = not confirmed by another sample; [ ] = remark or other dose. Shown is part of a subset that was picked to be rich in hits. Unless noted, calls come from the whole dose curve; as a rule, active = well fitted curve in the direction sought with a large enough effect; inconclusive = small, poorly fitted or top-dose-only effect, or another doubt; inactive = no such curve, though single readings can be large; an effect the other way counts as inactive or inconclusive.
SMILES,Shiga inhibitor,LmPK inh,RE007 growth inh,Giardia FBPA inh,CHX counter,Tb PYK inh
Cc1noc(C)c1C(=O)N1CCC1(C)C(=O)NS(=O)(=O)c1cccs1 (centres undefined),x,x,n,x,x,n
Clc1ccc(/C=N/Nc2ccccn2)cc1,107.7,n,n,n,52.5,n
CC(C)[C@H](NC(=O)[C@@H]1Cc2ccccc2CN1)C(=O)Nc1ccc2c(c1)OCCO2,82.6,n,n,x,28.3,n
Nc1nc(NC(=O)c2ccco2)nn1-c1ccccc1,79,n,n,n,35,n
CCC1(CC)C(=O)C2=C3C1[C@H](C(=O)OC)CC(C(=O)OC)C[C@H]3[C@H]1C(=O)N(C)C(=O)[C@H]1[C@H]2C (some centres undefined),n,x,x,n,n,x
COc1ccc(-c2ccc(SCC(=O)c3ccc(F)cc3)nn2)cc1OC,n,n,n,n,n,n
O=C(/C=C/c1ccco1)c1ccccc1O,59,u,n,n,33,n
COc1ccc(CN(C)C[C@@H]2OCc3cnnn3CCCC(=O)N([C@H](C)CO)C[C@H]2C)cc1,x,x,n,x,x,n
CN1CCN(S(=O)(=O)c2ccc(NC(=S)NC(=O)c3ccc(Cl)cc3)cc2)CC1,n,n,n,n,23.2,n
O=C(OCc1nc2ccccc2s1)[C@@H]1CCCN1S(=O)(=O)c1ccccc1F,n,n,x,n,26,x
Cc1nn(C(=O)c2ccc(Br)cc2)c(C)c1S(=O)(=O)N1CCOCC1,x,x,x,x,x,n
COc1ccccc1C1CC(c2ccc(NS(C)(=O)=O)cc2)=NN1C(=O)c1ccccc1 (centres undefined),n,n,n,n,n,n
Cc1oc(-c2ccc(C(=O)NCc3ccccc3F)cc2)nc1COc1ccccc1,x,x,x,x,x,n
Cc1cc(Nc2ccc(C)c(C)c2)c2ccccc2n1,n,n,n,n,n,n
O=C(c1cc(-n2cnnc2)ccc1Cl)N1CCN(c2nc(-c3ccccc3)cs2)CC1,n,n,n,n,n,n
CCOCCc1nn2c(=O)cc(COC(=O)c3ccc(NC(=O)C(C)(C)C)cc3)nc2s1,x,x,x,x,x,n
CN1CCN(Cn2cc(/C=C/C(=O)c3ccccc3)c3ccccc32)CC1,61,n,u,n,33,n
CCOC(=O)c1ccc(NC(=O)C2=C(C)C(=O)OC23CCN(C(C)C)CC3)cc1,x,x,x,x,x,n
COc1cccc(NC(=O)c2ccc3c(c2)CCN3S(C)(=O)=O)c1,50,n,n,n,17,n
CC(=Nc1ccc(Br)cc1)c1sc2ccccc2c1O,111.5,n,n,n,59.6,n
O=C(Cn1nnc2ccccc21)Nc1ccc([N+](=O)[O-])cc1,n,n,n,n,n,n
Cc1cc(C(=O)OCC(=O)N2CCC(c3ccccc3)=N2)ccc1[N+](=O)[O-],x,x,n,x,x,n
O=C(CCCn1c(=O)[nH]c2ccccc2c1=O)NCc1ccccc1Cl,x,x,x,x,x,n
COC(=O)c1ccc(NC(=O)CSc2nccn2Cc2ccc(Cl)cc2)cc1,x,x,x,x,x,n
O=C(NC1CCN(Cc2ccccc2)CC1)c1ccc(Cn2c(=S)[nH]c3ccc(N4CCOCC4)cc3c2=O)cc1,55,n,n,n,32,n
SMILES,Shiga inhibitor,LmPK inh,RE007 growth inh,Giardia FBPA inh,CHX counter,Tb PYK inh
C/C(=N\NC(=O)CNc1cccc(C(F)(F)F)c1)c1ccc(Br)cc1,n,n,n,n,n,n
Cc1ccc(-c2nc(NCc3ccco3)c3ccccc3n2)cc1,36.3,n,n,n,69.0,n
CC(C)(C)c1ccc(C(=O)c2c[nH]c(C(=O)NCCc3ccccn3)c2)cc1,n,n,n,n,n,n
CC(C)(O)c1[nH]c2ccc(C(F)(F)F)cc2c1C(C)(C)O,n,n,n,n,7.9,n
COc1ccc(C2CC(=O)N(Cc3ccc(F)cc3)c3ccccc3S2)cc1OC (centres undefined),x,x,x,x,x,n
Cc1c(C(C)NC(=O)c2ccc3nc(Cc4ccccc4F)oc3c2)cnn1C (centres undefined),36,n,n,x,34,n
O=C(Nc1ccc([N+](=O)[O-])cc1)N1CCc2ccccc2C1,x,n,n,n,38,n
O=c1c2cc(N3CCOCC3)ccc2[nH]c(=S)n1Cc1ccco1,n,n,n,u,11,u
COc1ccccc1C(=O)Nc1ccnn1C1CCN(C(=O)c2ccoc2C)CC1,n,n,n,n,14.9,n
O=S(=O)(c1ccc(F)cc1)N1CCN(c2nc(-c3cccc(Br)c3)nc3ccccc23)CC1,n,x,x,x,n,x
CC(C)Oc1ccc(Nc2ncnc3ccccc23)cc1,n,n,n,u,45,n
CCN(c1ccccc1)S(=O)(=O)c1c(C)nc2scc(C)n2c1=O,x,x,x,x,x,n
O=C(CCSc1ccccc1Cl)Nc1cccc([N+](=O)[O-])c1,73,n,n,n,45,n
Cc1cc(C)cc(C(=O)Nc2nnc(SCC(=O)N3CCCc4ccccc43)s2)c1,n,n,n,n,n,n
COc1ccc(CCC(=O)OCC(=O)Nc2sccc2C(N)=O)cc1OC,x,x,n,x,x,n
O=C(O)c1c(C(=O)N2N=C3/C(=C/c4ccccc4)CCCC3C2c2ccccc2)cccc1[N+](=O)[O-] (centres undefined),n,n,n,n,n,n
COC(=O)c1cccc(NC(=O)c2cccnc2C(=O)O)c1C,59,n,n,u,29,n
O=C(Nc1ccc([N+](=O)[O-])cc1)c1ccccc1F,117,n,n,n,39,n
COc1ccc(CC(=O)Nc2ccc(-c3csc(C)n3)cc2)cc1,n,n,n,n,n,n
COc1cc(OC)c(NS(=O)(=O)c2cc(-c3cnc(C)o3)ccc2OC)cc1Cl,x,x,x,x,x,n
c1ccc(COc2ccc(CN3CCN(c4ccccn4)CC3)cc2)cc1,92.9,n,n,n,41.2,n
O=C(Oc1ccc2c(c1)OCO2)c1cccs1,40.1,n,n,n,27.1,n
COc1ccc(C(=O)Nc2cccc(/C=C(\CCC(=O)O)c3nc4ccccc4s3)c2)cc1,59.3,n,n,n,17.0,n
COc1ccc(Nc2nc(N)nc(CSC(=S)N3CCOCC3)n2)cc1,67.4,n,n,n,39.1,n
Cc1ccc(C(=O)N2CCN(Cc3ccc4c(c3)OCO4)CC2)o1,n,n,n,n,n,n
Nc1cc(=O)[nH]c(SCC(=O)N2N=C(c3ccc(Cl)cc3)CC2c2ccco2)n1 (centres undefined),n,n,n,n,n,n
CN(C)Cc1c(O)ccc2c1O/C(=C\C=C\c1ccccc1)C2=O,n,n,n,n,13,n
COc1cc2[nH]c(-c3ccc(C)cc3)cc(=O)c2cc1OC,+!,n,n,n,29,n
CC(C)Oc1cccc(-c2nnc(SCC(=O)Nc3ccc4c(c3)OCCO4)n2N)c1,n,n,n,n,34,n
